Data on 8 molecules can be found in PubChem BioAssay (NCATS).

Records with an inconclusive call do not appear. Where a call stands in place of a potency, no number is given. Calls of active or inactive are those of the source. The call rests on the fitted dose curve; in most records, active means well fitted activation curve with a large enough effect; inconclusive means small, poorly fitted or top-dose-only effect; inactive means flat fitted curve, though single readings scatter.

A short description of this assay: Primary redox qHTS assay for identification of artifact compounds. (AID 1845223). As to conditions: Amplex Red/HRP redox cycling with DTT, fluorescence; series mostly up to 53.8 µM. The method in brief: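 Amplex Red (25 uM) and HRP (250 mU/mL) in HBSS, with compounds for 15 min, then 250 uM DTT for 30 min, room temperature, dark. Fluorescence 525/598 nm read; normalized to DMSO and 10 uM DA3003; Hill fit.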
In general terms: qHTS replaces the single test concentration by a dilution series.
Take `CC1=CC2/C=C(\C)CCC3OC(C)(C)OC3CCC(=O)C23C(=O)NC(CC(C)C)C3C1C` (stereo not drawn): the Potency entry is “inactive”.

On to `Cc1ccc(O)cc1Nc1ccnc(Nc2cccc(C(N)=O)c2)n1`, for which the Potency entry was “inactive”.

Regarding `O=C(Nc1ccccc1Br)NC1CCN(c2ccc(C(F)(F)F)cn2)C1` (stereo not drawn), the Potency result is “inactive”.

For the molecule `Cc1cc(C)c(S(=O)(=O)n2cc(C)cc2C)c(C)c1`, the Potency entry is “inactive”.

Consider `Cc1nc(C(=O)N2CCC[C@H]2Cc2nnc(-c3ccccc3)o2)c(-c2ccccc2F)s1`, for which the Potency entry was “inactive”.

Consider `CCCCCCOC(=O)/N=C(\N)c1ccc(NCc2nc3cc(C(=O)N(CCC(=O)OCC)c4ccccn4)ccc3n2C)cc1`, for which the Potency entry is “inactive”.

`C=C1C(=O)OC2C1CCC1(C)C(O)CCC(=C)C21` (stereo not drawn): the Potency result was “inactive”.

For the molecule `O=[N+]([O-])c1ccc(Oc2ccc3c(c2)CCC(c2ccccc2)O3)nc1` (stereo not drawn), the Potency result was “inactive”.
